Reference: PubChem BioAssay (NCI)
This is part of a sample that, as a whole, favours compounds with a hit. Of some 83,000 tested, about 20% had one in any assay.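 Testing used 96-well plates and a 48-hour single-concentration exposure. Example: -40 means 40% of the starting cells died.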 Values without a mark were called inactive. Calls of active or inactive are those of the source. How the source made its calls: active means growth percent below 10; inactive means the rest.

Key:
Experiment in all cases: NCI-60 one-dose screen, 48 h (100 = growth as untreated, 0 = no growth, -100 = all killed)
Conditions in all cases: 10 µM unless noted
EKVX NSCLC = system: EKVX NSCLC
SN12C renal = system: SN12C renal
UO-31 renal = system: UO-31 renal
TK-10 renal = system: TK-10 renal
ACHN renal = system: ACHN renal
CAKI-1 renal = system: CAKI-1 renal
A498 renal = system: A498 renal
CCRF-CEM leukemia = system: CCRF-CEM leukemia
MOLT-4 leukemia = system: MOLT-4 leukemia
SR leukemia = system: SR leukemia
RPMI-8226 leukemia = system: RPMI-8226 leukemia
OVCAR-8 ovarian = system: OVCAR-8 ovarian
OVCAR-5 ovarian = system: OVCAR-5 ovarian
OVCAR-4 ovarian = system: OVCAR-4 ovarian
SK-OV-3 ovarian = system: SK-OV-3 ovarian
IGROV1 ovarian = system: IGROV1 ovarian
HS 578T breast = system: HS 578T breast
NCI/ADR-RES ovarian = system: NCI/ADR-RES ovarian
T-47D breast = system: T-47D breast
OVCAR-3 ovarian = system: OVCAR-3 ovarian

SMILES | growth (EKVX NSCLC) | growth (SN12C renal) | growth (UO-31 renal) | growth (TK-10 renal) | growth (ACHN renal) | growth (CAKI-1 renal) | growth (A498 renal) | growth (CCRF-CEM leukemia) | growth (MOLT-4 leukemia) | growth (SR leukemia) | growth (RPMI-8226 leukemia) | growth (OVCAR-8 ovarian) | growth (OVCAR-5 ovarian) | growth (OVCAR-4 ovarian) | growth (SK-OV-3 ovarian) | growth (IGROV1 ovarian) | growth (HS 578T breast) | growth (NCI/ADR-RES ovarian) | growth (T-47D breast) | growth (OVCAR-3 ovarian)
CCCC(=O)NC(c1cccnc1)c1cc(C)c2cccnc2c1O (stereo not drawn) | 31.5% | 45.7% | 26.6% | 45.5% | 20.2% | 28% | 63.1% | 20.7% | 18.8% | 22.3% | 53.5% | 14% | 53.6% | 29.7% | 43.4% | 30.6% | 71.8% | 23.7% | 29.7% | 
COc1cc2cc(Oc3ccc(NC(=O)c4cccc(C(F)(F)F)c4)cc3)c(C)nc2cc1OCCN1CCCCC1 | 93.2% | 76.2% | 69.3% | 143% | 80.5% | 57.4% | 78.6% | 6.44% (active) | 1.53% (active) | -40.6% (active) | -10.4% (active) | 62.6% | 98.7% | 68.1% | 101% | 81.5% | 70% | 75.4% | -25.8% (active) | 
CCN1CCN(/C(=N\c2sc(-c3ccccc3)nc2-c2ccccc2)c2ccccc2)CC1 | 78.8% | 76.2% | 64.5% | 94.1% | 88.8% | 65.3% | 113% | 68.1% | 60.7% | 52.8% | 57.7% | 97.1% | 91.8% | 31.8% | 99.5% | 92.9% | 92.2% | 82.1% | 63.7% | 87.2%
CCN1C(=S)N(CC)C2C1NN=C1SC(c3ccccc3)=CC(=O)N12 (stereo not drawn) | 106% | 110% | 113% | 103% | 103% | 98.6% | 118% | 97.5% | 97.7% | 52.1% | 107% | 99.4% | 107% | 115% | 110% | 109% | 114% | 99.6% | 108% | 119%
CN1C(=O)N(c2ccccc2)C2N=C(N/N=C/c3ccccc3)SC21 (stereo not drawn) | 53.4% | 38.5% | 47.4% | 61.7% | 49.1% | 41.9% | -18.8% (active) | 17.1% | 25.5% | 13.6% | 22.5% | 25.7% | 35.1% | 68.3% | 37.1% | 38.2% | 2.36% (active) | 30.7% | 32.6% | 13.2%
N#Cc1c(-c2ccc(Cl)cc2)nc(SCc2ccc(F)cc2)nc1N1CCNCC1 | 73.7% | 52.2% | 51.3% | 92.7% | 36% | 49.8% | 65% | 37% | 7.99% (active) | -48.5% (active) | -36.9% (active) | 38.6% | 86% | 78.7% | 117% | 39.1% | 83.3% | 51.2% | 71.3% | 37.9%
Cc1ccc(/C=C/c2nn3c(-c4ccco4)nnc3s2)cc1C | 82.8% | 90.8% | 80.8% | 116% | 102% | 90.8% | 87% | 104% | 97.8% | 90.1% | 109% | 88.7% | 107% | 101% | 116% | 97.5% | 102% | 108% | 102% | 114%
Cc1[nH]nc2ncc(C#Cc3cncc(C(=O)Nc4ccc(CN5CCN(C)CC5)c(C(F)(F)F)c4)c3)cc12 | 54.9% | 7.71% (active) | -6.87% (active) | 27.8% | 4.36% (active) | -27.9% (active) | -17.7% (active) | 20.9% | 20.4% | 19.6% | 29.9% | 37.8% | 20.5% | 50.7% | 0.879% (active) | 1.84% (active) | 9.15% (active) |  | 32.6% | 37.8%
C/C(=N/NC(N)=S)c1ccc(Nc2nc(SCC(C)C)nc(-c3ccc(F)cc3)c2C#N)cc1 | -0.0417% (active) | 12.7% | 0.28% (active) | 8.09% (active) | 12.5% | -9.45% (active) | 15.9% | 51.7% | 44.4% | 42.8% | 34.2% | -3.63% (active) | 29.2% | 26.5% | 28.9% |  | 4% (active) | -14.6% (active) | 21.6% | -19.5% (active)
CNC(=O)c1cc(-c2ccc(NC(=O)Nc3ccc(N4CCOCC4)c(C(F)(F)F)c3)cc2)nc2cccnc12 | 76.6% | 41.6% | 43.2% | 156% | 50.8% | 64% | 79.9% | 40.5% | 34.6% | 13.6% | 9.25% (active) | 49.9% | 91.4% | 49.3% | 93.4% | 57.5% | 32.2% | 68.6% | 39.6% | 
COc1ccccc1C(=O)CSc1nc(Nc2ccc(S(N)(=O)=O)cc2)c2ccccc2n1 | 92.6% | 81.1% | 90.6% | 116% | 92.1% | 91.1% | 99.8% | 87.3% | 93% | 64.3% | 90.8% | 90.5% | 90.8% | 86.6% | 121% | 95.5% | 96.9% | 106% | 89.6% | 107%
Clc1ccc(-c2cn3cc(Cc4ccc(Cl)c(Cl)c4)sc3n2)cc1 | 69.8% | 76.6% | 68.1% | 112% | 47% | 42.6% | 82.3% | 79.7% | 61% | 94.5% | 90.9% | 75.5% | 83.6% | 56.1% | 106% | 62.5% | 94.1% | 88.9% | 50.4% | 97.5%
CN1CCN(Cc2ccc(NC(=O)c3cncc(C#Cc4cnc5ccc(N6CCSCC6)nn45)c3)cc2C(F)(F)F)CC1 | -47.1% (active) | -69.5% (active) | -11.5% (active) | -25.9% (active) | -91.4% (active) | -26.7% (active) | -81.9% (active) | 3.28% (active) | 4.9% (active) | -31.9% (active) | -7.39% (active) | -67.7% (active) | -22.4% (active) | -13.7% (active) | -19.8% (active) | -9.25% (active) | -24.7% (active) | -11.6% (active) | 34.1% | -59.6% (active)
Cn1cc(-c2cc(N)n3nc(-c4cn(C)c5ccc(Br)cc45)cc3n2)c2cc(Br)ccc21 | 90.7% | 90.3% | 81.8% | 133% | 92.2% | 79% | 102% | 22.8% | 48.9% | -13.5% (active) | 64.3% | 86.8% | 100% | 86.1% | 110% | 76.4% | 111% | 86.5% | 101% | 109%
N[C@@H](Cc1cn(-c2ccnc3ccccc23)nn1)C(=O)O | 98.5% | 93.2% | 88.2% | 101% | 96.1% | 97.3% | 110% | 103% | 107% | 95.1% | 106% | 104% | 101% | 109% | 101% | 102% | 109% |  | 101% | 
